# From PubChem BioAssay (NCI)
# This is part of a sample that, as a whole, favours compounds with a hit. Of some 83,000 tested, about 20% had one in any assay.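 Values shown are percent growth following 48 h exposure of cells in 96-well plates to a single concentration of compound; below 10 was considered active.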 A number with no mark means an inactive call. Active and inactive are the calls of the source.
# What was measured:
# Test in all cases: NCI-60 one-dose screen, 48 h (100 = growth as untreated, 0 = no growth, -100 = all killed)
# Conditions in all cases: 10 µM unless noted
# NCI-H23 lung = tested on: NCI-H23 lung
# NCI-H226 lung = tested on: NCI-H226 lung
# NCI-H322M lung = tested on: NCI-H322M lung
# HOP-62 NSCLC = tested on: HOP-62 NSCLC
# NCI-H460 lung = tested on: NCI-H460 lung
# HOP-92 NSCLC = tested on: HOP-92 NSCLC
# NCI-H522 lung = tested on: NCI-H522 lung
# A549/ATCC NSCLC = tested on: A549/ATCC NSCLC
# 786-0 renal = tested on: 786-0 renal
# COLO 205 colon = tested on: COLO 205 colon
Compound,growth (NCI-H23 lung),growth (NCI-H226 lung),growth (NCI-H322M lung),growth (HOP-62 NSCLC),growth (NCI-H460 lung),growth (HOP-92 NSCLC),growth (NCI-H522 lung),growth (A549/ATCC NSCLC),growth (786-0 renal),growth (COLO 205 colon)
COc1cccc2nc(Nc3cccc(NC(=O)c4ccc(CN5CCN(C)CC5)c(C(F)(F)F)c4)c3)ccc12,-97.8% (active),-93.4% (active),-100% (active),-78.5% (active),-77.1% (active),-66.7% (active),-87% (active),-70.5% (active),-81.7% (active),-73.7% (active)
O=C(Nc1ccc(-c2ccc3c(c2)NC(=O)/C3=C\c2ccc[nH]2)cc1)Nc1cccc(Cl)c1,-57.4% (active),2.01% (active),14.1%,-29.6% (active),1.16% (active),41.5%,-51.7% (active),-3.34% (active),-41.6% (active),-58.6% (active)
O=C(N/N=C/c1ccc(-c2cccc([N+](=O)[O-])c2)s1)c1[nH]c2ccc(Br)cc2c1-c1ccccc1,81.3%,94.8%,99.2%,64.4%,84.6%,94.4%,66.5%,91.4%,92.6%,97.7%
O=C1/C(=C/c2cccc3c2OCO3)Cc2c(F)cc(Br)cc21,97.2%,106%,113%,109%,117%,123%,104%,111%,107%,128%
C/C(=N/O)c1ccc(NC(=O)CSc2nnc(-c3ccc4nc(-c5ccc(Cl)cc5)[nH]c4c3)o2)cc1,-18.9% (active),110%,55.8%,20.2%,12.2%,88.7%,-16.3% (active),31.8%,-59.9% (active),122%
O=C(/C=C1\C(=O)N(Cc2ccccc2)c2ccccc21)c1cc2ccccc2oc1=O,89.4%,74.2%,93.9%,102%,103%,87.9%,35.4%,104%,100%,28.6%
O=C(Nc1ccc(S(=O)(=O)N2CCCCC2)cc1)C(Cl)Cl,103%,127%,114%,108%,108%,116%,98.4%,104%,98.9%,120%
Cc1nn(-c2ccccc2)c2nc(C)n(CC(=O)N/N=C/c3ccccc3O)c(=O)c12,28.8%,21.6%,29.4%,31.3%,4.76% (active),62.5%,6.39% (active),26.2%,18.5%,16.8%
CCCCC[C@@H]1C/C=C(\C)[C@@H](O)C(C)(C)C(=O)[C@@H](C)/C=C(\C)[C@@H]2C[C@H](O)C[C@](O)(CC(=O)O1)O2,31%,14%,82%,68.7%,49.6%,60.4%,12.5%,36.8%,65.8%,37.6%
CCOC(=O)c1ccc(NC(=S)NC(=O)c2ccc(NC(=O)C(C)C)cc2OC)cc1,15.9%,22.3%,74.9%,53.9%,44.5%,33.6%,30.9%,80.2%,85.2%,37.5%
C[C@H](NC(=O)c1ccc2c(-c3ccc(C(F)(F)F)cc3)cccc2c1)c1ccccn1,70.7%,28.3%,50.8%,77.3%,42.5%,25.5%,16.9%,39.6%,44.3%,61.6%
CN1CCc2c(sc3ncnc(N/N=C/c4cccc(Cl)c4Cl)c23)C1,-6.68% (active),134%,77.3%,-38.2% (active),-71.1% (active),58.4%,68.8%,-70.1% (active),-16.1% (active),-80.3% (active)
O=C1Nc2cc(-c3ccc(NS(=O)(=O)c4ccc(C(F)(F)F)cc4)cc3)ccc2/C1=C/c1ccc[nH]1,11%,49.7%,44%,43.5%,5.56% (active),42.8%,-18.4% (active),18.7%,40.8%,23.9%
N#Cc1ccc(C(=O)CSc2nc3c(c(Nc4ccc(S(N)(=O)=O)cc4)n2)CCC3)cc1,-0.896% (active),54.1%,75.3%,1.39% (active),39.6%,14.1%,44.6%,50%,-22.3% (active),87.2%
Cc1ccc(C(=O)Nc2cccc(C(=O)NC(=S)Nc3ccc(S(N)(=O)=O)cc3)c2)cc1,76.9%,67.5%,87.3%,74.9%,77.8%,67.5%,48.6%,74.7%,81.7%,98.4%
Nc1cc(-c2c[nH]c3ccc(F)cc23)nc2cc(-c3c[nH]c4ccccc34)nn12,-12.7% (active),52.9%,30.2%,1.04% (active),3.08% (active),-9.18% (active),-49.9% (active),9.83% (active),-81% (active),-88.8% (active)
Oc1ccc(Cl)c(Nc2nc(SCCN3CCOCC3)nc3c2cnn3CC(Cl)c2ccc(Br)cc2)c1 (stereo not given),31.8%,38.5%,92.8%,32.7%,10.1%,-6.99% (active),22.2%,12%,43.3%,106%
Cc1ccc(C(C)C)cc1Oc1cccc(-c2c(-c3ccc(C(F)(F)F)cc3)ncn2C2CCNCC2)n1,-89% (active),-78.4% (active),-98.4% (active),-82.7% (active),-84.3% (active),-85.8% (active),-91.2% (active),-86.8% (active),-90.8% (active),-87.5% (active)
N#Cc1c(NC(=O)N2CCOCC2)n(-c2ccc(OC(F)(F)F)cc2)c2cc(F)ccc12,90.7%,87.3%,108%,106%,94.5%,102%,78.8%,86.3%,112%,108%
O=C(Nc1ccc(-c2ccc3c(c2)NC(=O)/C3=C\c2ccc[nH]2)cc1)Nc1ccc(Cl)c(C(F)(F)F)c1,15.4%,65.8%,50.6%,44.1%,4.07% (active),46.9%,-15.1% (active),18%,48.8%,15.4%
COc1cc2cc(C(=O)N3C[C@@H](CCl)c4c3cc(OC(=O)N(CCC(=O)N3CCN(C)CC3)[C@H]3CCSSC3)c3ccccc43)[nH]c2c(OC)c1OC,-87% (active),-15.3% (active),-23% (active),-17.8% (active),-72.6% (active),-7.53% (active),-80.5% (active),-37.3% (active),-79.8% (active),-65.7% (active)
CCC(=O)c1c2c(c3ccc4c5ccccc5ccc4n13)C(=O)c1ccccc1C2=O,44.5%,45.7%,59.1%,81.7%,6.66% (active),117%,86.8%,31.7%,96.4%,75.8%
C=CCSc1nnc(-c2ccc(-c3nc4ccc(Cl)cc4[nH]3)cc2)o1,76.2%,103%,86.7%,39.9%,38.1%,81.8%,29.8%,60.3%,76.4%,55.7%
COc1ccc(-c2nc3ccc(-c4nnc(SCc5ccccc5)o4)cc3[nH]2)cc1OC,38.8%,-26.7% (active),46.7%,-29.8% (active),-6.16% (active),-3.75% (active),51.9%,9.7% (active),-33.5% (active),74.2%
COc1cccc(/C=C/c2nc3ccccc3c(=O)n2CC(=O)Nc2ccccc2)c1,59.2%,13.9%,72.3%,4.65% (active),51.4%,19.5%,53.3%,16.9%,-8.65% (active),75.5%
